Measurements taken from article PMC4336329 (PLoS ONE, 2015).
Among all 310,000 compounds or so, about 14,000 (4.5%) showed an effect of 50% or more. Effects have a minus sign here. The sample holds strong results, similar compounds and a random draw of the others, so the mix is not that of the screen.

target: human ether-à-go-go-related gene (hERG) potassium channel (human, UniProt Q12809); experiment: primary screen, population patch clamp on CHO cells stably expressing hERG; higher = less effect of the substance
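Note: peak tail current of the secondary pulse compared with the same well before compound.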

Chain of human ether-à-go-go-related gene (hERG) potassium channel (Q12809 whole entry, looked up): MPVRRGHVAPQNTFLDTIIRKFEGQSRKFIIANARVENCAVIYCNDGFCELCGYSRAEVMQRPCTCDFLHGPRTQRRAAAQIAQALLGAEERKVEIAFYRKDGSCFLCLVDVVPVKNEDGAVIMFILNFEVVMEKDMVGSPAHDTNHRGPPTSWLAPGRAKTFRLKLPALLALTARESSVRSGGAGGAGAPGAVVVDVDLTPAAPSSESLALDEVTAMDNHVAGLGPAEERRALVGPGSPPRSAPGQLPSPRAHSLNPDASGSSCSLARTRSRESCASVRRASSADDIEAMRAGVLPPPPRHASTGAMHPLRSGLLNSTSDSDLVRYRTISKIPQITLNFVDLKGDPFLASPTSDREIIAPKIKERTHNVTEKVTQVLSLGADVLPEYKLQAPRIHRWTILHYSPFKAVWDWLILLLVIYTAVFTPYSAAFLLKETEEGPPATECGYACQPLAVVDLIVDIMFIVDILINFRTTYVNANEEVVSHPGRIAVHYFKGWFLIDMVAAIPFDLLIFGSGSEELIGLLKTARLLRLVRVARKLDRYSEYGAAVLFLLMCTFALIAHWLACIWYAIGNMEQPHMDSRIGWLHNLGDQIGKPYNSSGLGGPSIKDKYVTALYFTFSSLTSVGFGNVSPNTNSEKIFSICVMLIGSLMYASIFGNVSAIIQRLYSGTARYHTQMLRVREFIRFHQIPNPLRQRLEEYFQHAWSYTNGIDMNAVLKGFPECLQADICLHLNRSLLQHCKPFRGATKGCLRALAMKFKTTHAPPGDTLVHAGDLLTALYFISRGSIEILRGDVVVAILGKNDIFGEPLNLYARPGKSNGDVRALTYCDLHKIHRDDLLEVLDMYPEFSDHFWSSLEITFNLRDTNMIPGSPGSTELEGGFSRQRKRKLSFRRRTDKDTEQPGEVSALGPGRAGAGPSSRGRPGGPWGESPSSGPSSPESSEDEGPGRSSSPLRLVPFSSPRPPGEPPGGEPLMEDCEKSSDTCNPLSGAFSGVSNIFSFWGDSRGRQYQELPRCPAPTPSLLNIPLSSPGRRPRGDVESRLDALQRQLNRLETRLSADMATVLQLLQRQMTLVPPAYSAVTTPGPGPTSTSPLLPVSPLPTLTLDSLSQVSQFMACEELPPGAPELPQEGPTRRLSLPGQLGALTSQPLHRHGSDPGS

First: Nc1c(Cl)ncnc1N/N=C/c1ccc2ccccc2n1
Second: O=C(CSc1ncnc2ccccc12)Nc1cc(S(=O)(=O)N2CCCCC2)ccc1Cl
The “hERG current change (%, negative = inhibition) at 10uM” value of the first is lower: -11.7% for the first, 14.4% for the second.

Compared with `COC(=O)COc1ccc(/C=C2\SC(=O)N(CC(=O)Nc3ccccc3F)C2=O)cc1`, `COC(=O)c1ccc(COc2ccc(/C=N/NC(N)=S)cc2)o1` is lower in “hERG current change (%, negative = inhibition) at 10uM” value: 14% for the first, -5.9% for the second.

First: Cc1nc(CNC(=O)CC2C(=O)NCCN2Cc2cccc(Oc3ccccc3)c2)cs1 (stereo not drawn)
Second: CCN1C(=O)C(CC(=O)Nc2ccc(OC)cc2)N(CCc2ccccc2)C1=S (stereo not drawn)
The “hERG current change (%, negative = inhibition) at 10uM” value of the first is higher: 10.4% for the first, -1.28% for the second.

Going from `CCOCCCNC(=O)/C(C#N)=C/c1ccccc1F` to `COCCNC(=O)C(=O)NCC1OCCN1S(=O)(=O)c1ccc(C)cc1` (stereo not drawn), the “hERG current change (%, negative = inhibition) at 10uM” value falls from 23.5% to 15.7%.

Going from `C/C(=N\NC(=O)c1ccc(Cl)cc1)c1ccc(Br)s1` to `CCc1ccc(C(=O)NNc2ccc(S(N)(=O)=O)cc2)cc1`, the “hERG current change (%, negative = inhibition) at 10uM” value rises from 2.93% to 9.05%.

First: NC(=O)COC(=O)CC12CC3CC(CC(Br)(C3)C1)C2
Second: O=C(COC(=O)CSc1ccc([N+](=O)[O-])cc1)NCC1CCCO1 (stereo not drawn)
The “hERG current change (%, negative = inhibition) at 10uM” value of the first is higher: 24.6% for the first, 12.3% for the second.

First: Cc1cc2nnc(SCC(=O)Nc3cccc(S(=O)(=O)N4CCOCC4)c3)n2c2ccccc12
Second: Cc1ccc(S(=O)(=O)N2CCOCC2)cc1NC(=O)CSc1nnc2cc(C)c3ccccc3n12
The “hERG current change (%, negative = inhibition) at 10uM” value of the first is higher: -14.4% for the first, -61.8% for the second.

Compared with `CCN(CC)S(=O)(=O)c1ccc(OC)c(NC(=O)CSc2ccccc2)c1`, `CCN(CC)S(=O)(=O)c1ccc(OC)c(NC(=O)CSc2cc(Cl)ccc2Cl)c1` is higher in “hERG current change (%, negative = inhibition) at 10uM” value: -72.9% for the first, -2.76% for the second.

Going from `O=C(CSc1nnc(-c2cccc(S(=O)(=O)N3CCOCC3)c2)n1C1CCCCCC1)NCc1ccccc1` to `CC(C)Cn1c(SCC(=O)NCc2ccc(Cl)cc2)nnc1-c1cccc(S(=O)(=O)N2CCOCC2)c1`, the “hERG current change (%, negative = inhibition) at 10uM” value falls from -17.5% to -52.9%.

Compared with `Cc1ccc(S(=O)(=O)N2CCOCC2)cc1NC(=O)C(c1ccc(Cl)cc1)C(C)C` (stereo not drawn), `Cc1ccc(S(=O)(=O)N2CCOCC2)cc1NC(=O)CSc1ccc(Cl)cc1` is lower in “hERG current change (%, negative = inhibition) at 10uM” value: 1.8% for the first, -51.3% for the second.

Compared with `CCN(CC)S(=O)(=O)c1ccc(OC)c(NC(=O)CSc2cc(C)ccc2C)c1`, `COc1ccc(S(=O)(=O)N2CCOCC2)cc1NC(=O)CSc1ccc(F)cc1` is lower in “hERG current change (%, negative = inhibition) at 10uM” value: -13.3% for the first, -42.6% for the second.

Going from `Cc1ccc(CSc2nnc(-c3cccc(S(=O)(=O)N4CCOCC4)c3)n2CC(C)C)cc1` to `Cc1cc2nnc(SCC(=O)Nc3cc(S(=O)(=O)N4CCOCC4)ccc3Cl)n2c2ccccc12`, the “hERG current change (%, negative = inhibition) at 10uM” value rises from -29.5% to -20.5%.

Going from `Cc1ccc(S(=O)(=O)N2CCOCC2)cc1NC(=O)CSc1ncccn1` to `COc1ccc(S(=O)(=O)N2CCOCC2)cc1NC(=O)CSc1ccccc1`, the “hERG current change (%, negative = inhibition) at 10uM” value falls from -4.68% to -53.9%.

Compared with `CC(C)CN(C(=O)COC(=O)Cc1ccc(Cl)cc1)c1c(N)n(Cc2ccccc2)c(=O)[nH]c1=O`, `CC(OC(=O)c1cccc(-n2cnnn2)c1)C(=O)NCc1ccccc1` (stereo not drawn) is lower in “hERG current change (%, negative = inhibition) at 10uM” value: 5.02% for the first, 0.976% for the second.

Going from `Cc1cccc(C(=O)N[C@@H](C)C(=O)N2CCN(c3ncccn3)CC2)c1` to `CCOc1ccc(NS(=O)(=O)c2cc(C(=O)N3CCN(C(C)=O)CC3)ccc2Cl)cc1`, the “hERG current change (%, negative = inhibition) at 10uM” value rises from -3.21% to 12.6%.

Going from `COc1ccc(OC)c(/C=C/C(=O)OCC(=O)Nc2nnc(-c3ccccc3)o2)c1` to `COc1ccc(S(=O)(=O)N2CCOCC2)cc1NC(=O)COc1ncnc2ccccc12`, the “hERG current change (%, negative = inhibition) at 10uM” value rises from -3.14% to 6.62%.

Going from `O=C(COC(=O)Cc1ccc(Br)cc1)Nc1c(F)c(F)c(F)c(F)c1F` to `COc1ccc(S(=O)(=O)N2CCOCC2)cc1NC(=O)CSc1ncnc2ccccc12`, the “hERG current change (%, negative = inhibition) at 10uM” value falls from 13.4% to -50.4%.

First: Cc1ccc(NC2=NCCCS2)c(C)c1C
Second: Cc1ccc(S(=O)(=O)N2CCCCC2)cc1NC(=O)CSc1ncnc2ccccc12
The “hERG current change (%, negative = inhibition) at 10uM” value of the first is higher: -11.5% for the first, -36.2% for the second.

Compared with `COc1ccc(S(=O)(=O)Nc2ccccn2)cc1`, `COc1ccc(S(=O)(=O)N2CCCCC2)cc1NC(=O)CSc1ncnc2ccccc12` is lower in “hERG current change (%, negative = inhibition) at 10uM” value: 13.8% for the first, -51.2% for the second.

Going from `CCC12OC(=N)C(C#N)(C1C)C(C#N)(C#N)C(c1ccccc1)O2` (stereo not drawn) to `COc1ccc(S(=O)(=O)N2CCOCC2)cc1NC(=O)CSc1cccc[n+]1[O-]`, the “hERG current change (%, negative = inhibition) at 10uM” value falls from 2.68% to -3%.

First: COc1ccc(S(=O)(=O)N2CCOCC2)cc1NC(=O)CSc1nnc2ccccn12
Second: C#CCOCCOCCOCCNc1nc(N2CCN(C(=O)CCCCCCCCCCNC(=O)[C@@H](CCC(=O)O)n3cc(CCCCCN)nn3)CC2)nc(N2CCN(C(=O)CCCCCCCCCCNC(=O)[C@H](CO)n3cc(CCCSC)nn3)CC2)n1
The “hERG current change (%, negative = inhibition) at 10uM” value of the first is lower: 5.54% for the first, 11.9% for the second.
